Hits are enriched below; roughly 5.5% of the tested compounds scored in any of these assays.
Gal4-VP16 FLuc – Gal4-VP16 reporter inhibition counter-screen; hit rate 3.5% among 310,000; AID 2546; Potency, µM (highest dose often 53.6 µM), without a hit: top-dose activity, negative = inhibition, actives largely listed as inhibitors; Drosophila S2 Gal4-VP16 UAS-luciferase, luminescence, 20 h;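 note: Gal4-VP16 expression switched on by copper sulfate through the metallothionein promoter; % is set by controls: 0 for no effect and ±100 for the full control effect; nearly all actives have a fitted effect of over 50% in size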
Mito fusion act – blocks mitochondrial division or promotes mitochondrial fusion; Potency, µM (titrated, usually from 46.1 µM), without a hit: at the top dose growth rescue (activation), hits mostly activators; hit rate 0.23% among 320,000; S. cerevisiae fusion-defective mutant growth rescue, CellTiterGlo 48 h; note: % of control where 0% means no effect; nearly all actives have a fitted effect of over 45% in size
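Luminescent cell viability in 1536-well qHTS format served as the measure of rescued growth in ts fusion-mutant S. cerevisiae cultured on non-fermentable YPEG for 48 hours at 37C.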
uPA surface inh – blocks generation of uPA at the cell surface; cell surface uPA generation assay, qHTS; Potency, µM (series often up to 38.3 µM), for the others: top-dose activity change, negative = inhibition, hits mostly inhibitors; hit rate 0.31% among 330,000; AID 540303; active = well fitted inhibition curve with a large enough effect; inconclusive = small, poorly fitted or top-dose-only effect; inactive = no such curve, though single readings can be large or run the other way; tested in mouse RAW 264.7 cells; note: % is set by controls: 0 for no effect and ±100 for the full control effect; nearly all actives have a fitted effect of over 55% in size
Chronic BCR inh – chronic active BCR signaling inhibition; ABC-DLBCL IkBa-CBG/CBR reporter, luminescence ratio, 4 h; Potency, µM (top dose mostly 46.1 µM), for inactives: top-dose activity change, negative = inhibition, hits mostly inhibitors; hit rate 0.05% among 340,000; AID 493014; active = well fitted inhibition curve with a large enough effect in the signal ratio, with a control signal flat, not every such curve was filed as active; inconclusive = small, poorly fitted or top-dose-only effect, or effect the other way, or a change in a side signal; the % refers to the signal ratio;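 note: plate controls were basal doxycycline-induced cells for no effect and cells given 10 µM MG132 for full effect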
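Doxycycline induced both beetle luciferases in TMD8 lymphoma cells; IKK-driven degradation limits the IkappaBalpha-fused green signal, while red luminescence normalises for cell number and nonspecific effects. Compounds tested up to 46 uM, 4 hrs.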
a7 integrin act – activators of alpha7 integrin expression for muscular dystrophy. hit rate 0.064% among 350,000. AID 624291. Potency, µM (titrated, usually from 38.3 µM), without a hit: at the highest dose activation, hits mostly activators. alpha7betagal myoblasts, beta-gal FDG fluorescence, 48 h;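 note: 100% = response of the positive control SU9516; nearly all actives have a fitted effect of over 60% in size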
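alpha7betagal+/- myoblasts (passage 13, 250/well) treated 48 h at 37C with compounds at 1:260 dilution of DMSO stock. Lysed, then beta-galactosidase activity read as FDG fluorescence (ex 480/em 540) after 30 min, with pre-read for autofluorescence.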
RORgamma inh – inhibitors of mouse ROR gamma transcriptional activity. hit rate 5.4% among 310,000. P51450. Potency, µM (doses to about 53.6 µM), for the others: at the highest dose activity change, negative = inhibition, usual class: inhibitors. Drosophila S2 Gal4-RORgamma UAS-luciferase reporter, 20 h; note: % is set by controls: 0 for no effect and ±100 for the full control effect; nearly all actives have a fitted effect of over 60% in size
Target sequence (P51450 whole entry, looked up, the tested form may be a part): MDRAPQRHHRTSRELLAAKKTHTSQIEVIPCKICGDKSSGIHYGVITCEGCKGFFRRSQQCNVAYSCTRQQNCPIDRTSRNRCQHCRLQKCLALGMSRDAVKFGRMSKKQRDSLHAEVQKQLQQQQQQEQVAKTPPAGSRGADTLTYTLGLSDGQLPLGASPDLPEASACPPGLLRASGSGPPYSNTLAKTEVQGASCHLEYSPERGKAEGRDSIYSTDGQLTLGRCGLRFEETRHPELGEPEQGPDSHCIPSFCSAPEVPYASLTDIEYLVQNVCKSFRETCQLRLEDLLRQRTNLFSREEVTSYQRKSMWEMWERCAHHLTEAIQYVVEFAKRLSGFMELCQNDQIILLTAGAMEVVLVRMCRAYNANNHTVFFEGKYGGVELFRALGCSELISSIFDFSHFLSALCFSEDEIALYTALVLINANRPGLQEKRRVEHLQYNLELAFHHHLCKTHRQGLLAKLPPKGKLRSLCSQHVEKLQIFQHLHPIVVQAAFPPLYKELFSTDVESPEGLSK
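Schneider cells (Drosophila), stable Gal4 DBD–ROR gamma + UAS-luc; 1 hr cmpd preincubation; Cu2+ induction 700 uM final; 20 hr ambient; luminescence.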
* hit, by the source's call; u = inconclusive; x = no result shown; [ ] = another dose, or the depositor's remark. Unless noted, calls come from the whole dose curve; as a rule, active = well fitted curve in the direction sought with a large enough effect; inconclusive = small, poorly fitted or top-dose-only effect, or another doubt; inactive = no such curve, though single readings can be large; an effect the other way counts as inactive or inconclusive. Potency is the fitted concentration of half-maximal effect.

SMILES	Gal4-VP16 FLuc	Mito fusion act	uPA surface inh	Chronic BCR inh	a7 integrin act	RORgamma inh
COc1cccc(/C=N/NC(=O)c2ccccc2NC(=O)c2ccco2)c1OC	-4%	1%	-11%	u	-33%	-25%
O=C(CSc1nnnn1-c1ccc(Cl)cc1)Nc1cccnc1Cl	u	6%	3%	-3%	-16%	u
COc1ccc(OC)c(NC(=O)c2cc3ccccc3o2)c1	4%	5%	2%	2%	-11%	28%
CC(C)(C)c1ccc(O)c(/C=N\O)c1	u	2%	-2%	2%	-4%	11µM*
COc1ccc(C2SCC(=O)N2CCc2ccc(OC)c(OC)c2)cc1 (stereo not given)	2.8µM*	21%	u	u	-2%	u
O=C(Nc1ccccc1)Nc1n[nH]c2nnc(-c3ccccc3)c(-c3ccccc3)c12	-2%	1%	12%	u	x	17%
C[C@@H](NC(=O)c1nc[nH]c1C(=O)N[C@@H](Cc1ccccc1)C(=O)OCc1ccccc1)c1ccccc1	7.1µM*	0%	3%	1%	-29%	5.6µM*
C=CCn1c(=O)c2ccccc2n2c(=S)[nH]nc12	-6%	-8%	3%	u	6%	-29%
O=C(O)c1cccc(N2C(=S)N=C(Nc3ccccc3)C23CCCCC3)c1	16%[10 µM]	3%	-8%	u	-20%	-1%
O=C1c2ccc(Br)cc2C(=O)N1c1ccc(Cc2ccncc2)cc1	14µM*	6%	5%	-3%	4%	u
CNC(=S)N/N=C(\C)c1cccc(C(F)(F)F)c1	3.5µM*	11%	-4%	u	u	1.1µM*
O=C(NCCc1ccccc1)c1ccc2c(c1)S(=O)(=O)N=C1CCCCCN12	x	0%	15%	u	4%	x
C=CCNc1nnc(SC2CC(=O)N(c3ccc(OC)cc3)C2=O)s1 (stereo not given)	13µM*	-1%	-20%	8%	-58%	4.5µM*
CCC(C)c1ccc(NC(=O)COC(=O)CCNC(=O)c2ccco2)cc1 (stereo not given)	x	3%	14%	0%	-23%	x
CC(=O)c1cccc(NC(=S)NC(=O)c2ccc(C)cc2)c1	13µM*	-1%	-5%	0%	6%	10µM*
Cn1cc(C(=O)c2ccc(Cl)cc2Cl)cc1C(=O)O	2%	3%	1%	8%	-8%	16%
Cc1cccc(-n2cnc3c(sc4nc(N5CCOCC5)c5c(c43)CCCC5)c2=O)c1	0%	12%	1%	0%	u	3%
O=C(NC(=S)Nc1cc(Cl)ccc1O)c1cccc(Br)c1	3.5µM*	-7%	4%	u	-20%	1.3µM*
Cc1nnc(NC(=O)c2ccc(S(=O)(=O)N3CC(C)OC(C)C3)cc2)o1 (stereo not given)	4µM*	0%	-3%	-1%	13%	4.5µM*
O=C(Nc1c2c(nn1-c1ccc(Cl)cc1)CS(=O)(=O)C2)c1ccc(Br)cc1	x	x	x	-2%	x	x
O=C(NCCc1ccccc1)C(=O)NCC1CCCN1S(=O)(=O)c1cccs1 (stereo not given)	x	3%	-6%	12%	1%	x
Cc1cccc(C)c1NC(=S)NCc1ccccc1	0%	u	-3%	1%	u	19%
Cc1ccc(C(=O)Nc2ccc(C(=O)N/N=C/c3ccc(C)o3)cc2)cc1	u	-4%	-8%	u	-21%	u
CC(C)=CCC/C(C)=C/CC/C(C)=C/CC/C(C)=C/C(=O)O	-2%	x	x	x	x	7%
CCN(CC)c1nc(NN)nc(Nc2ccc(C)c(Cl)c2)n1	x	x	0%	x	-15%	x
Cc1cc(C)cc(NC(=S)/N=C(\N)Nc2nc(C)c3ccccc3n2)c1	3.2µM*	25%	-5%	u	-29%	2µM*
O=C(CSc1nnc(CNc2ccc(F)cc2)n1CC1CCCO1)N1CCOCC1 (stereo not given)	1%	-12%	5%	-10%	4%	-8%

Assay outcomes as filed in PubChem BioAssay.
